The source of these data is PubChem BioAssay.

Active and inactive are the calls of the source.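 Rule for the calls, unless noted: active = visually confirmed hit in the image check and inhibition above 20%; inconclusive = visually confirmed hit but inhibition not above 20%; inactive = no visual hit in the image check.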

A short description of test [1]: inhibitors of TNFa-induced NFkB p65 translocation, primary screen, imaging, HUVEC, MLSMR starter and 10KST1 sets (AID 438;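 active = inhibition above 20% together with a positive visual image hit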;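 note: compound added about 3h40 before a 20 min TNFalpha stimulation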;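 for inhibition: signal is the nuclear over cytoplasmic p65 intensity ratio per well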). The conditions noted are these: HUVEC TNFa-induced p65 nuclear translocation; cell count: measured here: nuclei count (cytotoxicity indicator), at 2.08 µM; inhibition: at 2 µM, stronger effect = higher value, 0% TNFa-plus-vehicle, 100% no-TNFa wells.
Test [2] in a line: inhibitors of mutant huntingtin aggregation, primary screen, imaging, exon1htt(103Q)mCFP cells, high-content imaging (AID 483;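 active = visual image review flags a hit and inhibition of aggregation exceeds 20%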;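 note: compound exposure lasted 3 days before fixation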;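 for nuclei count: percent of the per-plate median nuclei count of sample wells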). The note with it: exon1htt(103Q)mCFP cell line, aggregate imaging, at 2 µM; inhibition of aggregation: stronger effect = higher value; nuclei count: measured here: cell count, toxicity.
Test [3] is described as follows: inhibitors of E-selectin induction by TNFa, primary screen, imaging, HUVEC, immunofluorescence, MLSMR starter and 10KST1 sets (AID 487).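 For inhibition: signal is fraction of cell area covered by stained E-selectin grains.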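 For nuclei count: 100% = median nuclei count of all wells on the same plate.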 The conditions noted are these: HUVEC TNFalpha-induced E-selectin immunofluorescence imaging, at 2 µM; inhibition: stronger effect = higher value; nuclei count: measured here: cell number, toxicity.
The target of test [4] is Voltage-gated potassium channel subunit beta-2 (Rattus norvegicus) (UniProt P62483). Kind of test: KvBeta enzyme negative modulators, primary screen, biochemical, NADPH fluorescence (AID 622;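 active = fluorescence slope higher than the sample average by over 3 SD, cut at about -0.22 in these data, passing the limit was not always enough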;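 note: slope of raw intensity against log time taken from 70 to 1610 s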). The note with it: recombinant KvBeta, 4-cyanobenzaldehyde reduction, at 10 µM, stronger effect = higher value.
For test [5] the target is unchanged. Briefly: KvBeta positive modulators, primary screen, biochemical, NADPH fluorescence (AID 623;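 active = NADPH fluorescence slope more negative than the mean of all samples by about 3 SD, 99.7% confidence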;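 note: fluorescence intensity change per second fitted from 20 to 320 s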). The note with it: Recombinant KvBeta, NADPH fluorescence decrease slope, 10 min; at 10 µM; stronger effect = lower value.
The target of test [6] is Alpha-2C adrenergic receptor (Homo sapiens) (UniProt P18825). Briefly: modulators of alpha2C/GIRK thallium flux, primary screen, cell-based, HEK293 alpha2C/GIRK1/2 (AID 624;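 active = fluorescence slope after compound addition differing from the mean of all screened samples at 99.7% confidence, in either direction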;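 note: slope of fluorescence ratio to pre-addition baseline per second over 15 to 24 s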). The note with it: thallium flux BTC fluorescence, at 10 µM, actives lie on both sides.
Test [7] is described as follows: inhibitors of Sendai virus-induced IRF3 signaling, primary screen, TLR/RLR signaling modifier project, cell-based, Sendai virus stimulus, luciferase, 10K MLSCN set (AID 602276;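 active = inhibition at or above 50% at 10 µM; inactive = inhibition below 50%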;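 note: firefly luciferase from ISG56 promoter only with Renilla not read in this screen; 0% = Sendai virus plus DMSO and 100% = medium plus DMSO without virus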). The conditions noted are these: HEK293 RL24 IRF3 luciferase reporter, at 10 µM, stronger effect = higher value. In general terms: Reporter assays use an easily measured gene product as a stand-in for the process of interest.

A short description of test [8]: inhibitors of poly I:C-induced TLR3 signaling, primary screen, cell-based, poly I:C stimulus, luciferase, 10K MLSCN set (AID 602277;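 active = inhibition of the reporter signal at or above 50%; inactive = inhibition below 50%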). The note with it: HEK293-TLR3 RL24 IRF3 luciferase reporter, at 10 µM, stronger effect = higher value.

Chain of Voltage-gated potassium channel subunit beta-2 (Rattus norvegicus) (P62483 whole entry, looked up): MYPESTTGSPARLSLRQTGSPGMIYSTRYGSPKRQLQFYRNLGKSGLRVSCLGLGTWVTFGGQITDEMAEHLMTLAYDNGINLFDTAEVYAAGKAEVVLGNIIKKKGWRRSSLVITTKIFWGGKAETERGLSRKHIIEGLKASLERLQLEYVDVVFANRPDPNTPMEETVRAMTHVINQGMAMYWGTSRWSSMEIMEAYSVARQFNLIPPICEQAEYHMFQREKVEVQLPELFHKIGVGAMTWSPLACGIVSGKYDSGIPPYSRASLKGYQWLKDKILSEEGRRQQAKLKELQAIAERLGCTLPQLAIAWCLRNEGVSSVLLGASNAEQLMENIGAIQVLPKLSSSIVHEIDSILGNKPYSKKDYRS
Chain of Alpha-2C adrenergic receptor (Homo sapiens) (P18825 whole entry, looked up): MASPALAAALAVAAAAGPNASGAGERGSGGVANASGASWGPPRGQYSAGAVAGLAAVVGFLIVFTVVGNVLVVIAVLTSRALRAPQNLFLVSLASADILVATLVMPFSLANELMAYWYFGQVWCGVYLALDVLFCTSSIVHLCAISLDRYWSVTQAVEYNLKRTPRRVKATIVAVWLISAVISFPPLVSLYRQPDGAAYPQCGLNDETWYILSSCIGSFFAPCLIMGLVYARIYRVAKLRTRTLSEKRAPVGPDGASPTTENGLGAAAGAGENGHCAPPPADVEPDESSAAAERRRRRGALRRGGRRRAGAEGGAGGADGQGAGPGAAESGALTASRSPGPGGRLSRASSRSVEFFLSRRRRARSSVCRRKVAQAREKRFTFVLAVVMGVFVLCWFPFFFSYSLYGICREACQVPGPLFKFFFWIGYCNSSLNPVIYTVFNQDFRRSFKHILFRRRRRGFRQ

As for `COc1ccc2nc(CC(C)(C)CC(=O)O)c[n+]([O-])c2c1`, the cell count in test [1] was 377. In addition, the inhibition was -1% (inactive) in test [1], -11.7% (inactive) in test [3], 10.6% (inactive) in test [7] and 29.8% (inactive) in test [8]. Besides, in test [2], the inhibition of aggregation is -0.5% (inactive). Besides, the nuclei count came to 110% in test [2] and 94% in test [3]. Moreover, the fluorescence slope in test [4] is -0.587 (inactive). Also, the NADPH fluorescence slope in test [5] was -1.8e-05 (inactive). Besides, the slope in test [6] is 0.0065 (inactive).

For `CCCNC(=O)CS(=O)(=O)Cc1nc(-c2cccc(OC)c2)oc1C`, in test [1], the cell count was determined as 781. The inhibition in test [1] is 3.5% (inactive); in test [3], -52% (inactive); in test [7], 9.03% (inactive); in test [8], -7.6% (inactive). In addition, in test [2], the inhibition of aggregation was 12.5% (inactive). In addition, the nuclei count in test [2] was found to be 99.7%; in test [3], 127%. Besides, in test [4], the fluorescence slope was -0.543 (inactive). Also, the NADPH fluorescence slope in test [5] is 4.4e-05 (inactive). For the same compound, the slope in test [6] was 0.007 (inactive).

Turning to `COC(=O)c1cccc(NC(=O)Cc2coc3cc(OC)ccc23)c1`, in test [1], the cell count was found to be 402. Besides, the inhibition is 11.4% (inactive) in test [1], -64.1% (inactive) in test [3], 4.7% (inactive) in test [7] and -15.2% (inactive) in test [8]. Moreover, the inhibition of aggregation in test [2] was 5.4% (inactive). In addition, the figures for the nuclei count in test [2] and in test [3] were 75.4% and 120%, respectively. Moreover, the fluorescence slope in test [4] was -0.595 (inactive). The NADPH fluorescence slope in test [5] was -6.1e-06 (inactive). In addition, the slope in test [6] is 0.0055 (inactive).

`COc1ccc2oc(=O)c(C(=O)N3CCN(c4ccccc4F)CC3)cc2c1`: the cell count in test [1] amounted to 365. Moreover, the inhibition in test [1] is -0.4% (inactive); in test [3], -15.2% (inactive); in test [7], 16.3% (inactive); in test [8], 21.2% (inactive). Also, in test [2], the inhibition of aggregation was -3.7% (inactive). The nuclei count in test [2] was found to be 95.9%; in test [3], 109%. The fluorescence slope in test [4] is -0.335 (inactive). In addition, the NADPH fluorescence slope in test [5] is 2.4e-05 (inactive). Besides, in test [6], the slope was 0.00535 (inactive).

For the compound `CCC(=O)Nc1cc2nn(-c3ccccc3)nc2cc1Cl`, the cell count in test [1] stood at 442. Also, the inhibition in test [1] was -2.1% (inactive); in test [3] it was -94.2% (inactive); in test [7], -10.5% (inactive); in test [8] it was -46.9% (inactive). The inhibition of aggregation in test [2] was 7.1% (inactive). The figures for the nuclei count in test [2] and in test [3] were 105% and 255%, respectively. The fluorescence slope in test [4] was -0.413 (inactive). Besides, in test [5], the NADPH fluorescence slope was -5.9e-07 (inactive). Also, the slope in test [6] is 0.00584 (inactive).

Consider `Cc1nc2ccc(Br)cn2c1NC(C)(C)C`, for which the cell count in test [1] was found to be 209. Further, the inhibition in test [1] was 12.8% (inactive); in test [3], -2.7% (inactive); in test [7], -1.2% (inactive); in test [8] it was 3.15% (inactive). Also, the inhibition of aggregation in test [2] is -17.9% (inactive). Besides, the nuclei count is 103% in test [2] and 102% in test [3]. Moreover, the fluorescence slope in test [4] was -0.531 (inactive). In addition, the NADPH fluorescence slope in test [5] was -2.1e-05 (inactive). Moreover, the slope in test [6] is 0.00552 (inactive).

Regarding `CCOc1ccccc1C(=O)Nc1nnc(CC)s1`, in test [1], the cell count was found to be 537. For the same compound, the inhibition in test [1] was -12% (inactive); in test [3], -6.2% (inactive); in test [7], -6.19% (inactive); in test [8] it was -13.4% (inactive). In test [2], the inhibition of aggregation was 12.2% (inactive). Besides, the nuclei count in test [2] was determined as 59.9%; in test [3], 88%. In addition, in test [4], the fluorescence slope is -0.428 (inactive). In addition, the NADPH fluorescence slope in test [5] was -2.5e-05 (inactive). Moreover, in test [6], the slope was 0.00564 (inactive).

For the compound `Cc1cc(NC(=O)CCCN2C(=O)c3cccnc3C2=O)no1`, in test [1], the cell count amounted to 429. Further, the inhibition in test [1] is 5.6% (inactive); in test [3], -64.2% (inactive); in test [7] it was -4.41% (inactive); in test [8], 13.4% (inactive). Moreover, in test [2], the inhibition of aggregation is 17.7% (inactive). Further, the nuclei count in test [2] amounted to 100%; in test [3], 79.6%. Also, in test [4], the fluorescence slope was -0.459 (inactive). Moreover, the NADPH fluorescence slope in test [5] is 1.6e-05 (inactive). Moreover, the slope in test [6] was 0.00763 (inactive).

`CCOC(=O)C1=C(C)NC2=C(C(=O)CC(C)(C)C2)C1c1ccc(N(C)C)cc1` (centres undefined): the cell count in test [1] was 368. Also, the inhibition is -7.9% (inactive) in test [1], -27.4% (inactive) in test [3], -2.32% (inactive) in test [7] and 2.28% (inactive) in test [8]. Besides, the inhibition of aggregation in test [2] is 26.1% (inactive). In addition, the nuclei count in test [2] turned out to be 104%; in test [3] it was 116%. The fluorescence slope in test [4] was -0.491 (inactive). For the same compound, the NADPH fluorescence slope in test [5] is -8.1e-05 (inactive). Besides, the slope in test [6] is 0.00676 (inactive).

As for `COc1cccc(-c2csc(N3CCN(CC(=O)Nc4ccc5c(c4)OCO5)CC3)n2)c1`, in test [1], the cell count was 262. Also, the inhibition was 3.1% (inactive) in test [1], -4.3% (inactive) in test [3], -45.8% (inactive) in test [7] and -62.6% (inactive) in test [8]. Also, in test [2], the inhibition of aggregation is -24.6% (inactive). Moreover, the nuclei count in test [2] is 88.4%; in test [3] it was 91.2%. In test [4], the fluorescence slope is -0.622 (inactive). Further, the NADPH fluorescence slope in test [5] is -1.3e-05 (inactive). Further, in test [6], the slope is 0.00556 (inactive).

`CCc1nc(SCc2cc(Cl)ccc2OC)n[nH]1`: the cell count in test [1] was found to be 661. The inhibition was 8.7% (inactive) in test [1], -47.4% (inactive) in test [3], -11.3% (inactive) in test [7] and -22.3% (inactive) in test [8]. In test [2], the inhibition of aggregation is -8.3% (inactive). In addition, the nuclei count was 95.5% in test [2] and 103% in test [3]. Besides, in test [4], the fluorescence slope is -0.36 (inactive). Besides, the NADPH fluorescence slope in test [5] was -6.3e-05 (inactive). Moreover, the slope in test [6] was 0.00554 (inactive).

As to `Cc1nnc(SCC(=O)Nc2c(Cl)cccc2Cl)[nH]c1=O`, the cell count in test [1] came to 598. Besides, the inhibition was 1.1% (inactive) in test [1], 17.8% (inactive) in test [3], 8.99% (inactive) in test [7] and 41.1% (inactive) in test [8]. Moreover, the inhibition of aggregation in test [2] is 17.6% (inactive). Besides, the nuclei count in test [2] amounted to 87%; in test [3], 103%. Moreover, in test [4], the fluorescence slope is -0.553 (inactive). For the same compound, the NADPH fluorescence slope in test [5] is -4.3e-05 (inactive). Besides, the slope in test [6] was 0.00796 (inactive).

Consider `COc1ccc(OC)c(C(C)NC=O)c1` (centres undefined), for which, in test [1], the cell count worked out at 438. Besides, the inhibition in test [1] is 3% (inactive); in test [3], -56.8% (inactive); in test [7], 0.449% (inactive); in test [8] it was 23.1% (inactive). For the same compound, the inhibition of aggregation in test [2] was 14.2% (inactive). In addition, the nuclei count in test [2] and in test [3] was 108% throughout. Moreover, the fluorescence slope in test [4] was -0.449 (inactive). Further, in test [5], the NADPH fluorescence slope was 1.3e-05 (inactive). In test [6], the slope is 0.00556 (inactive).

As for `CN(C(=O)c1ccccc1Cl)c1ccccc1`, the cell count in test [1] worked out at 611. Further, the inhibition in test [1] was -2.4% (inactive); in test [3] it was -28.1% (inactive); in test [7] it was 15% (inactive); in test [8], 18.4% (inactive). Moreover, the inhibition of aggregation in test [2] was 3% (inactive). The figures for the nuclei count in test [2] and in test [3] were 107% and 92.5%, respectively. Also, in test [4], the fluorescence slope was -0.561 (inactive). For the same compound, the NADPH fluorescence slope in test [5] is -2e-06 (inactive). In test [6], the slope is 0.00587 (inactive).

The term inhibition denotes the change of the read-out against control, counted positive when it falls.
